Measured values from PubChem BioAssay AID1159580 (chemical genetic matrix, 2015).
The campaign covered roughly 5,500 compounds. About 2,000 (36%) were called active. Inconclusive results (about 18%) are left out. Cut-off read from the data, not from the text of the source: active = normalized growth mostly below about 0.91 (no sharp cut-off); inconclusive = no clear call, values can overlap the other calls; inactive = mostly above about 0.92. This is one part of the list.

Experiment: chemical genetic growth profiling, strain panel (AID 1159580);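 note: tested at 20 µM; growth read once vehicle control cultures reached saturation at 30 °C; 1 = growth at the plate median or of vehicle wells; lower values mean less growth of the strain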
Details: growth OD
[1] = S. cerevisiae deletion strains, locus YCL061C, strain MRC1, active compounds read low
[2] = S. cerevisiae deletion strains, locus YHR030C, strain SLT2, active compounds read low

Measured: normalized growth

O=C(NC(=O)c1c(F)cccc1F)Nc1ccc(Cl)cc1
inactive: S. cerevisiae deletion strains, locus YAL021C, strain ccr4, active compounds read low 1.03 | S. cerevisiae deletion strains, locus YAL026C, strain drs2, active compounds read low 1.01 | S. cerevisiae deletion strains, locus YAL030W, strain snc1, active compounds read low 1.02 | S. cerevisiae deletion strains, locus YBL061C, strain skt5, active compounds read low 1.01 | S. cerevisiae deletion strains, locus YBR009C, strain hhf1, active compounds read low 1.02 | S. cerevisiae deletion strains, locus YBR023C, strain chs3, active compounds read low 1.02 | S. cerevisiae deletion strains, locus YBR171W, strain sec66, active compounds read low 1.03 | S. cerevisiae deletion strains, locus YBR231C, strain swc5, active compounds read low 1.04 | S. cerevisiae deletion strains, locus YBR279W, strain paf1, active compounds read low 1.01 | S. cerevisiae deletion strains, locus YCL011C, strain gbp2, active compounds read low 1 | S. cerevisiae deletion strains, locus YCL016C, strain dcc1, active compounds read low 1.02 | [1] 1.01 | S. cerevisiae deletion strains, locus YCL069W, strain vba3, active compounds read low 0.996 | S. cerevisiae deletion strains, locus YCR088W, strain abp1, active compounds read low 1 | S. cerevisiae deletion strains, locus YDL005C, strain med2, active compounds read low 1.05 | S. cerevisiae deletion strains, locus YDL040C, strain nat1, active compounds read low 1.03 | S. cerevisiae deletion strains, locus YDR001C, strain nth1, active compounds read low 1.02 | S. cerevisiae deletion strains, locus YDR069C, strain doa4, active compounds read low 1.03 | S. cerevisiae deletion strains, locus YDR137W, strain rgp1, active compounds read low 1.01 | S. cerevisiae deletion strains, locus YDR159W, strain sac3, active compounds read low 1.04 | S. cerevisiae deletion strains, locus YDR195W, strain ref2 1.11 | S. cerevisiae deletion strains, locus YDR297W, strain sur2, active compounds read low 1.03 | S. cerevisiae deletion strains, locus YDR334W, strain swr1, active compounds read low 1.01 | S. cerevisiae deletion strains, locus YDR335W, strain msn5, active compounds read low 1.03 | S. cerevisiae deletion strains, locus YDR392W, strain spt3, active compounds read low 0.955 | S. cerevisiae deletion strains, locus YEL003W, strain gim4, active compounds read low 1.03 | S. cerevisiae deletion strains, locus YEL037C, strain rad23, active compounds read low 1.01 | S. cerevisiae deletion strains, locus YEL061C, strain CIN8 (second series), active compounds read low 1.01 | S. cerevisiae deletion strains, locus YER015W, strain faa2, active compounds read low 1.02 | S. cerevisiae deletion strains, locus YER016W, strain bim1, active compounds read low 1.03 | S. cerevisiae deletion strains, locus YER111C, strain swi4, active compounds read low 1.01 | S. cerevisiae deletion strains, locus YER155C, strain BEM2 (second series), active compounds read low 1.02 | S. cerevisiae deletion strains, locus YFR010W, strain ubp6, active compounds read low 1.01 | S. cerevisiae deletion strains, locus YGL167C, strain pmr1, active compounds read low 1.02 | S. cerevisiae deletion strains, locus YGL173C, strain kem1, active compounds read low 1.01 | S. cerevisiae deletion strains, locus YGL227W, strain vid30, active compounds read low 1.03 | S. cerevisiae deletion strains, locus YGL240W, strain doc1, active compounds read low 1.02 | S. cerevisiae deletion strains, locus YGL253W, strain hxk2, active compounds read low 1.01 | S. cerevisiae deletion strains, locus YHR013C, strain ard1, active compounds read low 1.03 | S. cerevisiae deletion strains, locus YHR027C, strain rpn1, active compounds read low 1.02 | [2] 1.06 | S. cerevisiae deletion strains, locus YHR079C, strain IRE1, active compounds read low 1.04 | S. cerevisiae deletion strains, locus YHR142W, strain chs7, active compounds read low 1.01 | S. cerevisiae deletion strains, locus YJL092W, strain hpr5, active compounds read low 1.02 | S. cerevisiae deletion strains, locus YJL095W, strain BCK1 (second series), active compounds read low 1.01 | S. cerevisiae deletion strains, locus YJL095W, strain BCK1, active compounds read low 1.03 | S. cerevisiae deletion strains, locus YJL115W, strain asf1, active compounds read low 1.04 | S. cerevisiae deletion strains, locus YJL129C, strain trk1, active compounds read low 1.02 | S. cerevisiae deletion strains, locus YJL154C, strain vps35, active compounds read low 1.01 | S. cerevisiae deletion strains, locus YJL164C, strain tpk1, active compounds read low 1 | S. cerevisiae deletion strains, locus YJL166W, strain qcr8, active compounds read low 1.02 | S. cerevisiae deletion strains, locus YJL187C, strain SWE1, active compounds read low 1.03 | S. cerevisiae deletion strains, locus YJR066W, strain TOR1, active compounds read low 0.956 | S. cerevisiae deletion strains, locus YKL160W, strain elf1, active compounds read low 1 | S. cerevisiae deletion strains, locus YKR026C, strain gcn3, active compounds read low 1.01 | S. cerevisiae deletion strains, locus YKR091W, strain srl3, active compounds read low 1.01 | S. cerevisiae deletion strains, locus YLL001W, strain dnm1, active compounds read low 0.996 | S. cerevisiae deletion strains, locus YLL026W, active compounds read low 1.02 | S. cerevisiae deletion strains, locus YLL041C, strain sdh2, active compounds read low 1.01 | S. cerevisiae deletion strains, locus YLR027C, strain aat2, active compounds read low 1.02 | S. cerevisiae deletion strains, locus YLR113W, strain HOG1, active compounds read low 1.04 | S. cerevisiae deletion strains, locus YLR221C, strain rsa3, active compounds read low 0.994 | S. cerevisiae deletion strains, locus YLR258W, strain gsy2, active compounds read low 1.02 | S. cerevisiae deletion strains, locus YLR262C, strain YPT6 (second series), active compounds read low 0.974 | S. cerevisiae deletion strains, locus YLR320W, strain mms22, active compounds read low 0.988 | S. cerevisiae deletion strains, locus YLR342W, strain FKS1, active compounds read low 1.02 | S. cerevisiae deletion strains, locus YLR357W, strain rsc2, active compounds read low 1.06 | S. cerevisiae deletion strains, locus YLR370C, strain arc18, active compounds read low 1.02 | S. cerevisiae deletion strains, locus YLR384C, strain iki3, active compounds read low 1.03 | S. cerevisiae deletion strains, locus YML120C, strain ndi1, active compounds read low 1 | S. cerevisiae deletion strains, locus YMR058W, strain fet3, active compounds read low 1.02 | S. cerevisiae deletion strains, locus YMR125W, strain sto1, active compounds read low 1.01 | S. cerevisiae deletion strains, locus YMR129W, active compounds read low 1.02 | S. cerevisiae deletion strains, locus YMR205C, strain PFK2, active compounds read low 1.04 | S. cerevisiae deletion strains, locus YMR231W, strain pep5, active compounds read low 1.03 | S. cerevisiae deletion strains, locus YNL071W, strain lat1, active compounds read low 1 | S. cerevisiae deletion strains, locus YNL183C, strain NPR1, active compounds read low 0.954 | S. cerevisiae deletion strains, locus YNL209W, strain ssb2, active compounds read low 1.02 | S. cerevisiae deletion strains, locus YNL248C, strain rpa49, active compounds read low 1 | S. cerevisiae deletion strains, locus YNL322C, strain KRE1 (second series), active compounds read low 1.02 | S. cerevisiae deletion strains, locus YNR049C, strain mso1, active compounds read low 1.02 | S. cerevisiae deletion strains, locus YOR001W, strain rrp6, active compounds read low 1.01 | S. cerevisiae deletion strains, locus YOR070C, strain gyp1, active compounds read low 1.02 | S. cerevisiae deletion strains, locus YOR080W, strain dia2, active compounds read low 1.03 | S. cerevisiae deletion strains, locus YOR083W, strain WHI5, active compounds read low 0.968 | S. cerevisiae deletion strains, locus YOR106W, strain vam3, active compounds read low 1.01 | S. cerevisiae deletion strains, locus YOR231W, strain MKK1, active compounds read low 1.03 | S. cerevisiae deletion strains, locus YOR265W, strain rbl2, active compounds read low 1.02 | S. cerevisiae deletion strains, locus YOR270C, strain vph1, active compounds read low 0.932 | S. cerevisiae deletion strains, locus YOR290C, strain snf2, active compounds read low 1.01 | S. cerevisiae deletion strains, locus YPL051W, strain arl3, active compounds read low 1.01 | S. cerevisiae deletion strains, locus YPL078C, strain atp4, active compounds read low 1 | S. cerevisiae deletion strains, locus YPL106C, strain sse1, active compounds read low 1.02 | S. cerevisiae deletion strains, locus YPL240C, strain hsp82, active compounds read low 1.04 | S. cerevisiae deletion strains, locus YPL256C, strain CLN2, active compounds read low 1.12

Cc1onc(NC(=O)NC(=O)c2c(F)cccc2Cl)c1Br
inactive: S. cerevisiae deletion strains, locus YAL013W, strain DEP1, active compounds read low 1 | S. cerevisiae deletion strains, locus YBR229C, strain ROT2, active compounds read low 0.996 | [1] 1.03 | S. cerevisiae deletion strains, locus YDL101C, strain DUN1, active compounds read low 1.04 | S. cerevisiae deletion strains, locus YDR150W, strain NUM1, active compounds read low 1.01 | S. cerevisiae deletion strains, locus YEL061C, strain CIN8, active compounds read low 0.973 | S. cerevisiae deletion strains, locus YGR078C, strain PAC10, active compounds read low 1.01 | [2] 0.96 | S. cerevisiae deletion strains, locus YHR087W, strain rtc3, active compounds read low 0.971 | S. cerevisiae deletion strains, locus YJR043C, strain POL32, active compounds read low 1.01 | S. cerevisiae deletion strains, locus YJR075W, strain HOC1, active compounds read low 1.01 | S. cerevisiae deletion strains, locus YLR039C, strain RIC1, active compounds read low 1 | S. cerevisiae deletion strains, locus YLR058C, strain SHM2 (second series), active compounds read low 1 | S. cerevisiae deletion strains, locus YLR085C, strain ARP6, active compounds read low 0.986 | S. cerevisiae deletion strains, locus YLR262C, strain YPT6, active compounds read low 0.988 | S. cerevisiae deletion strains, locus YML094W, strain GIM5, active compounds read low 0.973 | S. cerevisiae deletion strains, locus YMR219W, strain ESC1, active compounds read low 0.998 | S. cerevisiae deletion strains, locus YMR263W, strain SAP30, active compounds read low 1.01 | S. cerevisiae deletion strains, locus YNL153C, strain GIM3, active compounds read low 1.02 | S. cerevisiae deletion strains, locus YNL298W, strain CLA4 (second series), active compounds read low 1.01 | S. cerevisiae deletion strains, locus YNL322C, strain KRE1, active compounds read low 1 | S. cerevisiae deletion strains, locus YNR030W, strain Alg12, active compounds read low 0.981 | S. cerevisiae deletion strains, locus YOL006C, strain TOP1, active compounds read low 1 | S. cerevisiae deletion strains, locus YPL055C, strain LGE1, active compounds read low 0.964 | S. cerevisiae deletion strains, locus YPL241C, strain CIN2, active compounds read low 1 | S. cerevisiae deletion strains, locus YPR135W, strain CTF4, active compounds read low 0.977 | S. cerevisiae strains, strain wild type, active compounds read low 1
